Bioassay records deposited in PubChem by National Center for Advancing Translational Sciences (NCATS).
The list is not random: actives were taken first. Their share in the collection is about 21%.
NS1 inh: qHTS Assay for Inhibitors of Influenza NS1 Protein Function | Potency, µM (top dose mostly 46.1 µM), for inactives: top-dose activity, positive = more growth | hit rate 0.4% among 270,000; calls by dose curve; note: potency is the fitted concentration of half-maximal effect; actives are rising curves; nearly all actives have a fitted effect of over 50% in size
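Recovery from NS1-induced slow growth read by OD600 in budding yeast switched to galactose assay medium (pH 6.0, -URA) at 1:100 dilution. Compound 23 nl per well; the matching strain lacking NS1 serves as control.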
Shiga toxin inh: A qHTS for Small Molecule Inhibitors of Shiga Toxin. Vero cells, Shiga toxin protein synthesis inhibition reporter. AID 2315, 2010. hit rate 9.2% among 290,000. inhibition, % at 38.7 µM; in the data active = inhibition mostly above about 28%, no sharp cut-off; inactive = mostly below about 43%; note: 0% is about no effect
Giardia FBPA inh: qHTS Assay for Inhibitors of Fructose-1,6-bisphosphate Aldolase from Giardia Lamblia; purified Giardia FBPA; hit rate 0.71% among 290,000; Potency, µM (series often up to 59.6 µM), for the others: at the top dose activity, negative = inhibition, hits mostly inhibitors; A8B2U2; AID 2451, 2010; note: potency is the fitted concentration of half-maximal effect; % is set by controls: 0 for no effect and ±100 for the full control effect; nearly all actives have a fitted effect of over 55% in size
Target sequence (A8B2U2 whole entry, looked up): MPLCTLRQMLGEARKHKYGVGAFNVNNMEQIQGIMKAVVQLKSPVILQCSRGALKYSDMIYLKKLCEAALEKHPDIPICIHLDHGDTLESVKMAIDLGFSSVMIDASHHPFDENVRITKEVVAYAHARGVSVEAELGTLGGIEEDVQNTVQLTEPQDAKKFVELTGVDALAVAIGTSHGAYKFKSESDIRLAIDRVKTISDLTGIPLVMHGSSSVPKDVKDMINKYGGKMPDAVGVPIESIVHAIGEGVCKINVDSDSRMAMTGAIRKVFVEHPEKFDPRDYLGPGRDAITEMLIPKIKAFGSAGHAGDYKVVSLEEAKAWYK
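Giardia FBPA (40 nM reagent) was preincubated 10 min at RT with compound (up to 57.5 uM final), then substrate plus GAPDH/TPI/NAD/arsenate coupling system with diaphorase/resazurin was added; resorufin fluorescence (525/598 nm) was read after 20 min.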
Pf growth 48h: Primary qHTS for delayed death inhibitors of the malarial parasite plastid, 48 hour incubation; P. falciparum luciferase growth in erythrocytes, 48 h; Potency, µM (highest dose often 28.7 µM), inactives show top-dose activity change, negative = inhibition, actives largely listed as inhibitors; hit rate 5.9% among 310,000; AID 504832, 2011; note: potency is the fitted concentration of half-maximal effect; % is set by controls: 0 for no effect and ±100 for the full control effect
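Here the parasites carry a stable luciferase gene and grow inside erythrocytes in Albumax-based RPMI medium with compound for one erythrocytic cycle. Activity is scored as loss of luminescent signal.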
Cycloheximide cs: Cycloheximide Counterscreen for Small Molecule Inhibitors of Shiga Toxin. hit rate 12% among 300,000. cell reporter, cycloheximide protein synthesis inhibition counterscreen. max response, %; in the data active = max response mostly above about 13%, no sharp cut-off; inactive = mostly below about 14%; note: read at 38.3 µM for the half of the compounds with a filed dose; 0% is about no effect
Pf growth 96h: Primary qHTS for delayed death inhibitors of the malarial parasite plastid, 96 hour incubation; P. falciparum luciferase reporter growth, 96 h; Potency, µM (titrated, usually from 28.7 µM), for inactives: top-dose activity change, negative = inhibition, hits mostly inhibitors; hit rate 6.9% among 320,000; note: potency is the fitted concentration of half-maximal effect; % is set by controls: 0 for no effect and ±100 for the full control effect
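Luminescence readout: decreased luciferase signal marks inhibited growth of reporter-expressing P. falciparum in infected red cells (2% hematocrit, 0.05% parasitemia final), exposed to compound two generations (96 h, 37 C, 5% CO2).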
Starred values were filed as active, the others as inactive; ? = inconclusive; nt = no result given; [ ] = another dose, or the depositor's remark. Unless noted, calls come from the whole dose curve; as a rule, active = well fitted curve in the direction sought with a large enough effect; inconclusive = small, poorly fitted or top-dose-only effect, or another doubt; inactive = no such curve, though single readings can be large; an effect the other way counts as inactive or inconclusive.

SMILES	NS1 inh	Shiga toxin inh	Giardia FBPA inh	Pf growth 48h	Cycloheximide cs	Pf growth 96h
CCOC(=O)N1CCC(NC(=O)CSCc2nc(-c3cccc(OC)c3)oc2C)CC1	-8%	1	6%	-22%	-3	?
CC(NCc1ccccc1C(F)(F)F)C(O)c1ccccc1 (centres undefined)	6%	20	?	8.3µM*	4	-1%
Cc1ccc(NC(=O)CSCC(=O)NC2(C)CCS(=O)(=O)C2)cc1 (centres undefined)	nt	nt	nt	-19%	nt	-7%
CCOP(=S)(OCC)SCC(=O)NC(C)(CC)C(=O)O (centres undefined)	2%	16	9%	nt	6	7.4µM*
COc1cccc(/C=C/C(=O)OCC(=O)NCC2CCCCC2)c1OC	nt	nt	nt	-2%	nt	19%
Cc1ccc2nc3c(cc(C(N)=S)c(=N)n3CCCOC(C)C)c(=O)n2c1	5%	10	?	12µM*	-1	1.5µM*
CCOC(=O)C1CCN(C(=O)Cn2cnc3sc(C)c(S(=O)(=O)N4CCC(C)CC4)c3c2=O)CC1	5%	8	12%	4.1µM*	-1	11%
CCCc1cc(=O)[nH]c(SCC(=O)N2CCc3ccccc3C2)n1	nt	nt	nt	?	nt	-28%
C=CCn1c(=N)c(C(=O)OCC)cc2c(=O)n3cc(C)ccc3nc21	8%	-5	-2%	13%	11	-17%
CCC1OC2(C)C(O)C(/C=C/C=C/C=C/c3oc(=O)cc(OC)c3C)OC1(C)C2OC(C)=O (centres undefined)	nt	13	-1%	nt	-6	nt
NC1=NC(=O)/C(=C\c2cccs2)S1	9%	-1	-6%	12%	11	4%
CC(=O)c1sc(NC(=O)c2ccc(C)c(C)c2)nc1C	nt	47*	1%	429%	47*	476%
Cc1cccc(NC(=O)C2CCCN(S(=O)(=O)c3cccc4nsnc34)C2)c1 (centres undefined)	7%	22	-3%	nt	1	8.3µM*
CCN1CCN(Cc2ccc(NC(=O)c3cc(NC(=O)c4cnnc5ccccc45)cc(OC)c3)cc2C(F)(F)F)CC1	-7%	-4	-2%	2.3µM*	-4	2.9µM*
COc1ccc(C2(CNC(=O)c3ccc(OC)c([N+](=O)[O-])c3)CCOCC2)cc1OC	3%	-16	-6%	-8%	-3	2.3µM*
N/C(=N\NC(=O)c1cccc(F)c1)c1cc2ccccc2oc1=O	4%	34*	-13%	?	26*	-17%
COC(=O)C(Cc1ccc(O)cc1)NC(=O)c1ccc2c(c1)OCCO2 (centres undefined)	5%	14	-5%	200%	24	202%
Cc1nc2cc3c(cc2c(C)c1C(=O)OC(C)C)OCO3	8%	29*	-26%	36%	40*	39%
CCCc1c(-c2ccc(O)cc2)nn(-c2ccc(O)cc2)c1-c1ccc(O)cc1	-40%	-17	13%	18%	-10	8%
CC1CCCC(NC(=O)NC(=O)COC(=O)c2ccc(O)cc2O)C1C (centres undefined)	nt	nt	nt	7.4µM*	nt	?
Fc1ccc(/C=N/NC(=S)Nc2cccnc2)cc1	nt	41	-6%	-10%	27*	-26%
CC(NCc1ccccc1Cl)C(O)c1ccccc1 (centres undefined)	-8%	19	-5%	9.3µM*	20	7.4µM*
N/C(CC(=O)Nc1ccc(F)c(Cl)c1)=N\OC(=O)c1cccs1	-1%	25	-1%	?	-2	?
CCOC(=O)N1CCN(CC(O)COc2ccc(-c3ccccc3)cc2)CC1 (centres undefined)	-29%	7	-28%	15%	0	?
CN(C)c1cccc(C(=O)Nc2nnc(Cc3ccccc3)s2)c1	0%	96*	-7%	-11%	26*	-18%
SMILES	NS1 inh	Shiga toxin inh	Giardia FBPA inh	Pf growth 48h	Cycloheximide cs	Pf growth 96h
NC(=O)c1ccccc1OCC(=O)Nc1ccc2c(c1)CCC2	nt	nt	nt	81%	nt	110%
CCCCNN	-3%	nt	nt	nt	nt	nt
CC(Oc1ccc2c3c(c(=O)oc2c1)CCCC3)C(=O)NCCN1CCOCC1 (centres undefined)	-2%	-3	-6%	12%	3	9%
CC(C)(C)NC(=O)NC(=O)CN1c2cccc3cccc(c23)S1(=O)=O	1%	-11	-10%	11%	-3	13%
Cc1c(CCC(=O)NCCCC(=O)O)c(=O)oc2cc3oc4c(c3cc12)CCCC4	10%	-6	2%	-18%	8	1%
Cc1ccc(NC(=O)CCCn2c(=S)[nH]c3ccsc3c2=O)cc1C	20%	-10	15%	16%	-4	?
Cc1nc(Cl)sc1C(=O)Nc1cccc(Cl)c1	-19%	nt	-8%	-10%	31*	?
COc1cccc(CN2CCNC(=O)C2CC(=O)N(C)C2CCCCC2)c1 (centres undefined)	0%	-9	-22%	-18%	1	?
CCC(CC)C(=O)Nc1nnc(S(=O)(=O)N2CCCC2)s1	-11%	28	-16%	10%	-2	?
Nc1nonc1C(=O)NCCNC(=O)c1ccc(Cl)c(Cl)c1	5%	-14	2%	4%	-4	-2%
CCOCCCN(C(=O)c1snc(C(N)=O)c1N)C(C(=O)NC1CCCC1)c1ccc(F)cc1 (centres undefined)	-3%	18	8%	?	-11	?
CC(Oc1ccccc1)C(=O)Nc1nnc(C2CCCCC2)s1 (centres undefined)	-10%	130*	6%	27%	49*	0.0029µM*
O=C(O)Cc1ccc(NC(=O)c2ccc(NC(=O)C3CC3)cc2)cc1	7%	-10	-12%	-19%	-2	5.9µM*
Cn1c(/C=C/c2ccccc2)nc2ccccc21	-49%	-13	-27%	82%	11	48%
CCCCCn1c(N)c(C(=O)NCc2cccs2)c2nc3ccccc3nc21	8%	12	-27%	2%	0	?
CCCCCOc1ccc(CSCCNC(=S)Nc2ccccc2)cc1	-2%	62	0%	?	24*	10µM*
COc1cccc(NC2=C(NCCO)C(=O)c3ccccc3C2=O)c1	3%	nt	?	-28%	11*	-13%
COc1cc(/C=C/C(=O)O)cc(S(=O)(=O)Nc2ccc3nc(SC)sc3c2)c1OC	nt	-6	-1%	3%	8	0%
